Structures are written as SMILES. The panel holds about 83,000 compounds, 20% with a hit somewhere; the sample as a whole holds those more often.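 The endpoint reported here, percent growth, reads 100 for growth as untreated, 0 for no net growth and -100 for all cells dead.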 Active and inactive are the calls of the source. Rule for the calls: active = growth percent below 10; inactive = the rest.

For the assay, the system named is RXF 393 renal. Description: NCI-60 one-dose screen, 48 h (100 = growth as untreated, 0 = no growth, -100 = all killed). To be noted: 10 µM unless noted.
For the molecule `COc1ccc(Cn2cc3c(c2-c2ccccc2)CCc2cnoc2-3)cc1OC`, the growth was 13.1% (inactive).
Consider `c1ccc(-c2cn3ccnc3c(-c3ccc4ncn(C5CCCCC5)c4c3)n2)cc1`, for which the growth was 55% (inactive).
As for `COc1ccc(C(=O)CN2C(=O)NC(c3ccccc3)(c3ccccc3)C2=O)cc1`, the figure is 105% (inactive); as for `NNC(=S)N1N=C(c2cc3ccccc3o2)CC1c1c[nH]c2ccccc12` (stereo not given), 77.7% (inactive); as for `Cc1c(C(N)=O)sc2c1c(=O)n(Cc1ccccc1)c1nnc(S(C)(=O)=O)n21`, 49.3% (inactive).
On to `CCOC(=O)C1=NN(c2ccccc2)C2=NC(=O)/C(=C\c3cn(-c4ccccc4)nc3-c3cc4ccccc4o3)C(=O)N12`, for which the growth was 124% (inactive).
As for `CCCCN(CCCC)CC(O)CN(CC)CC` (stereo not given), the figure is 104% (inactive).
As for `COc1ccc(Cn2cc3c(c2)-c2oncc2CC3)cc1OC`, the figure is 9.09% (active); as for `COc1ccc(Cn2cc3c(c2-c2ccc(OC)cc2)CCc2cnoc2-3)cc1`, -1.78% (active); as for `COc1ccc2oc(=O)cc(CN3C(=O)S/C(=C\c4ccc(Cl)cc4)C3=O)c2c1`, 116% (inactive).
To `COc1cc(-c2nc(/C=C3/C(=O)Nc4ccccc43)c3ccccn23)cc(OC)c1OC` belongs 76.2% (inactive); to `CCNc1nnc(COc2ccc(CNC(=O)CCCC/C=C/C(C)C)cc2OC)o1`, 120% (inactive).
With `O=C1c2ccccc2CCc2ccccc21`, the growth was 101% (inactive).
In the case of `O=C(/C=C/c1c[nH]c2ccccc12)c1cc2ccccc2o1`, the growth was 114% (inactive).
Consider `CCCCCCCCCCCCCCCCC(=O)O.CCCCCCCCCCCCCCCCCC(=O)O.CCCCCCCCCCCCCCCCCC(=O)O.CCCCCCCCCCCCCCCCCC(=O)O.CCCCCCCCCCCCCCCCCC(=O)O.CO[CH-]OC12COC1CC(O)C1(C)C(O)C(OC(C)O)C3=C(C)C(OC(=O)C(O)C([NH-])c4ccccc4)CC(O)(C(OC(=O)c4ccccc4)C21)C3(C)C.[Cu+].[Zn].[Zn].[Zn].[Zn].[Zn]` (stereo not given), for which the growth was 24.3% (inactive).
To `N#Cc1ccc(NC2c3ccccc3CC2O)cc1` (stereo not given) belongs 89.6% (inactive); to `C=CCN(C)C`, 111% (inactive).
As for `Cc1ccc(C(=O)NN)cc1`, the figure is 103% (inactive); as for `CC[C@@H](C)/C=C(C)/C=C/C(=O)c1c(O)c(-c2ccc(OC(=O)[C@@]34CC[C@@](C)(C(=O)O3)C4(C)C)cc2)cn(O)c1=O`, 31.6% (inactive).
To `Cc1c(CN(C)C)cc(C(C)C)cc1C(C)C` belongs 112% (inactive); to `CC1(c2ccc(Br)cc2)NC(=O)NC1=O` (stereo not given), 112% (inactive).
`Oc1ccc2ccccc2c1/C=N\Nc1ccccn1`: the growth was 18.3% (inactive).
To `COC1=C(OC)C(=O)c2ccccc2C1=O` belongs 93.2% (inactive); to `CCCCCC(=C/c1ccccc1)/C=N/N=C(N)N`, -31.3% (active); to `O=C1C(Cl)=C(SC2=NCCN2)C(=O)c2ccccc21`, 121% (inactive).
With `C[C@@H](c1ccc2c(c1)[nH]c1ccc(Cl)cc12)c1nc2ccc(Cl)cc2[nH]1`, the growth is 101% (inactive).
As for `O=c1oc2ccc3ccccc3c2cc1-c1ccnc2[nH]c(=S)[nH]c(=O)c12`, the figure is 118% (inactive); as for `O=S(=O)(Cc1cccc2c(CS(=O)(=O)c3ccc(Cl)cc3)cccc12)c1ccc(Cl)cc1`, 109% (inactive).
`COc1ccc(CN2C(=O)/C(=C\C(=O)c3ccc(OCCN4CCCC4)cc3)c3ccccc32)cc1`: the growth is 65.2% (inactive).
Turning to `Cc1cc(CSc2ccc(Cl)cc2)ccc1N`, the growth is 105% (inactive).

These data come from PubChem BioAssay (NCI).
